Laboratory results: PubChem BioAssay (NCATS)
Inconclusive results are not listed. Active and inactive are the calls of the source. Calls follow the shape of the dose curve; as a rule, active = well fitted inhibition curve with a large enough effect; inconclusive = small, poorly fitted or top-dose-only effect; inactive = flat fitted curve, though single readings scatter. Numbered stars: 1 amine (or outer) side, 2 acyl side, 3 side chain; on linkers, the order of the positions; unused ones are H or OH. Bridge positions count the residues as written; N and C are the ends. Square brackets hold non-standard residues; d marks the D form. Peptide text beside a SMILES is read from it. I, II: the chains in the order shown. Actinocin(9to1) = Cc1c2oc3c(C)ccc(C(=O)[*:1])c3nc-2c(C(=O)[*:2])c(N)c1=O; NMeV = CN[C@H](C(=O)O)C(C)C; Sar = CNCC(=O)O

Columns and labels:
Assay in all cases: qHTS profiling for inhibitors of Plasmodium falciparum proliferation (AID 504749); also: nearly all actives have a fitted effect of over 60% in size
Conditions in all cases: P. falciparum in erythrocytes, SYBR Green DNA, 72 h; series mostly up to 28.7 µM
7G8 = test system: 7G8
Outline: (§1)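 Infected RBCs, 0.3% parasitemia/2.5% Hct final; cpd 72 h, 37 C, 5% CO2; lysis buffer with saponin/triton/SYBR Green I, o/n RT dark; FI 485/535; norm. to artemisinin (0.29 uM) and DMSO.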

AA1029 = test system: AA1029
Outline: as §1

AS120 = test system: AS120
Outline: as §1

ATS189 = test system: ATS189
Outline: as §1

ATS95 = test system: ATS95
Outline: as §1

C2A = test system: C2A
Outline: as §1

CP185 = test system: CP185
Outline: as §1

CP191 = test system: CP191
Outline: as §1

CP192 = test system: CP192
Outline: as §1

CP194 = test system: CP194
Outline: as §1

CP201 = test system: CP201
Outline: as §1

CP203 = test system: CP203
Outline: as §1

CP211 = test system: CP211
Outline: as §1

CP215 = test system: CP215
Outline: as §1

CP217 = test system: CP217
Outline: as §1

CP237 = test system: CP237
Outline: as §1

CP238 = test system: CP238
Outline: as §1

CP247 = test system: CP247
Outline: as §1

CP250 = test system: CP250
Outline: as §1

CP252 = test system: CP252
Outline: as §1

Measured: Potency
Potency is read from the fitted curve at half-maximal effect.

O=C(COc1ccc(Cl)cc1)N1CCN(Cc2ccc3c(c2)OCO3)CC1
inactive: all assays above

COc1ccc(C2C(=O)c3ccccc3C2=O)cc1
inactive: all assays above

CC(=O)Oc1ccc(C(=C2CCCCC2)c2ccc(OC(C)=O)cc2)cc1
inactive: all assays above

NC(CO)(CO)CO
inactive: all assays above

NCCc1ccn[nH]1
inactive: all assays above

C[N+]1(CCCCC[N+]2(C)CCCC2)CCCC1
inactive: all assays above

Nc1ccc(C(=O)Nc2ccccc2N)cc1
inactive: all assays above

CCOc1ccc(NC(=O)CC(C)O)cc1 (stereo unspecified)
inactive: all assays above

Cc1c(F)c(N2CCNC(C)C2)cc2c1c(=O)c(C(=O)O)cn2C1CC1 (stereo unspecified)
inactive: all assays above

CCCCCCc1ccc(O)cc1O
inactive: all assays above

C[C@]12CC[C@@H]3c4ccc(O)cc4CC[C@H]3[C@@H]1CC[C@@H]2O
not listed: CP203
inactive: all other assays above

CN1C(CCl)Nc2cc(Cl)c(S(N)(=O)=O)cc2S1(=O)=O (stereo unspecified)
inactive: all assays above

Nc1ccc(C(=O)O)cc1
inactive: all assays above

Cc1ncc(CSSCc2cnc(C)c(O)c2CO)c(CO)c1O
inactive: all assays above

Cc1cccn2c(=O)c(-c3nnn[nH]3)cnc12
inactive: all assays above

CCCCCCC[N+](CC)(CC)CCCCc1ccc(Cl)cc1
active: 7G8 631 nM | AA1029 2000 nM | AS120 2510 nM | ATS189 2820 nM | ATS95 2240 nM | C2A 1580 nM | CP185 2000 nM | CP191 2000 nM | CP192 2030 nM | CP194 2280 nM | CP201 2560 nM | CP203 1810 nM | CP211 1440 nM | CP215 2030 nM | CP217 2820 nM | CP237 2820 nM | CP238 2510 nM | CP247 2510 nM | CP250 3160 nM | CP252 2510 nM

CC(C)(C)CC(C)(C)c1ccc(OCCOCC[N+](C)(C)Cc2ccccc2)cc1
active: 7G8 1580 nM | AA1029 4470 nM | AS120 5010 nM | ATS189 7080 nM | ATS95 3980 nM | C2A 3160 nM | CP185 3550 nM | CP191 1580 nM | CP192 4260 nM | CP194 3790 nM | CP201 4780 nM | CP203 4780 nM | CP211 4260 nM | CP215 5360 nM | CP217 4470 nM | CP237 2510 nM | CP238 4470 nM | CP247 3980 nM | CP250 4470 nM | CP252 5010 nM

Cc1c2oc3c(C)ccc(C(=O)N[C@@H]4C(=O)N[C@H](C(C)C)C(=O)N5CCC[C@H]5C(=O)N(C)CC(=O)N(C)[C@@H](C(C)C)C(=O)O[C@@H]4C)c3nc-2c(C(=O)N[C@@H]2C(=O)N[C@H](C(C)C)C(=O)N3CCC[C@H]3C(=O)N(C)CC(=O)N(C)[C@@H](C(C)C)C(=O)O[C@@H]2C)c(N)c1=O (I: T[dV]P[Sar][NMeV] / II: T[dV]P[Sar][NMeV]; ester I:1-I:C, II:1-II:C; linker I:N-II:N via Actinocin(9to1))
active: 7G8 1.3 nM | AA1029 4.5 nM | AS120 4.5 nM | ATS189 3.2 nM | ATS95 4 nM | C2A 5.6 nM | CP185 4.5 nM | CP191 4.5 nM | CP192 6 nM | CP194 5.4 nM | CP201 7.6 nM | CP211 6 nM | CP215 5.4 nM | CP217 7.1 nM | CP237 0.0708 nM | CP238 1.8 nM | CP247 7.1 nM | CP250 3.5 nM | CP252 5.6 nM

Cc1cc(=O)n(-c2ccccc2)n1C
inactive: all assays above

COc1cc(NS(C)(=O)=O)ccc1Nc1c2ccccc2nc2ccccc12
active: 7G8 1260 nM | AA1029 3550 nM | AS120 2240 nM | ATS189 3980 nM | ATS95 3550 nM | C2A 1780 nM | CP185 4470 nM | CP191 794 nM | CP192 5360 nM | CP194 4780 nM | CP201 5360 nM | CP203 4260 nM | CP211 4780 nM | CP215 3380 nM | CP217 3160 nM | CP237 1580 nM | CP238 4470 nM | CP247 1260 nM | CP250 1580 nM | CP252 891 nM

CCOC(=O)n1ccn(C)c1=S
inactive: all assays above

CC(=O)Oc1ccc(C(c2ccc(OC(C)=O)cc2)c2ccccn2)cc1
inactive: all assays above

CN(C)/N=N/c1nc[nH]c1C(N)=O
not listed: CP203
inactive: all other assays above

CCOc1ccc2nc3cc(N)ccc3c(N)c2c1
active: 7G8 1780 nM | AA1029 7940 nM | AS120 8910 nM | ATS189 7080 nM | ATS95 10000 nM | C2A 6310 nM | CP185 5010 nM | CP191 5010 nM | CP192 9530 nM | CP194 15100 nM | CP201 12000 nM | CP203 16900 nM | CP215 9530 nM | CP217 7080 nM | CP237 4470 nM | CP238 5010 nM | CP247 10000 nM | CP250 8910 nM | CP252 7080 nM

C[C@]12CCC(=O)C=C1CC[C@H]1[C@@H]3CC[C@](O)(C(=O)CO)[C@@]3(C)C[C@H](O)[C@@]12F
inactive: all assays above
